Test results reported in PubChem BioAssay (NCATS).
Records with an inconclusive call do not appear. Calls of active or inactive are those of the source. Unless noted, calls come from the whole dose curve; as a rule, active = well fitted curve in the direction sought with a large enough effect; inconclusive = small, poorly fitted or top-dose-only effect, or another doubt; inactive = no such curve, though single readings can be large; an effect the other way counts as inactive or inconclusive.

What was measured:
[1] = molecular target: Aldehyde dehydrogenase, mitochondrial (Homo sapiens) (UniProt P05091); assay: qHTS for Inhibitors of the Aldehyde Dehydrogenase Family (ALDH2) Validation screens (AID 2061302; active = well fitted inhibition curve with a large enough effect; title and protocol of this record describe different tests; note: potency is the fitted concentration of half-maximal effect)
[2] = molecular target: Aldehyde dehydrogenase, mitochondrial (Homo sapiens) (UniProt P05091); assay: qHTS for Inhibitors of the Aldehyde Dehydrogenase Family (ALDH2) Confirmatory screens (AID 2061303; active = well fitted inhibition curve with a large enough effect; title and protocol of this record describe different tests; note: nearly all actives have a fitted effect of over 45% in size; note: potency is the fitted concentration of half-maximal effect)
[3] = molecular target: Retinaldehyde dehydrogenase 3 (Homo sapiens) (UniProt P47895); assay: qHTS for Inhibitors of the Aldehyde Dehydrogenase Family (ALDH1A3) Confirmatory screens (AID 2061311); note: nearly all actives have a fitted effect of over 60% in size; note: potency is the fitted concentration of half-maximal effect
[4] = molecular target: Retinal dehydrogenase 2 (Homo sapiens) (UniProt O94788); assay: qHTS for Inhibitors of the Aldehyde Dehydrogenase Family (ALDH1A2) Confirmation screens (AID 2061314); note: nearly all actives have a fitted effect of over 65% in size; note: potency is the fitted concentration of half-maximal effect
[5] = BET inhibitor-based combinations targeting novel dependencies in MECOM-rearranged (r) AML: SET-2 cell line (AID 2202231); details: SET-2 AML cells viability, CellTiter-Glo luminescence, 48 h; viability: stronger effect = lower value, concentration not given here; note: nearly all actives have a fitted effect of over 35% in size; note: potency is the fitted concentration of half-maximal effect;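 for viability: plate controls were DMSO treated cells for no effect and wells without cells for full effect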
Method in brief: (§1)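 Readout: CellTiter-Glo luminescence. Exposure: 48 h, 11 concentrations, 500 cells/well. Metric: AUC and within-line Z-AUC after DMSO/empty-well normalization.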

[6] = BET inhibitor-based combinations targeting novel dependencies in MECOM-rearranged (r) AML: OCI-AML3 cell line (AID 2202232); details: Potency: OCI-AML3 viability; note: nearly all actives have a fitted effect of over 35% in size; note: potency is the fitted concentration of half-maximal effect
Method in brief: as §1

[7] = BET inhibitor-based combinations targeting novel dependencies in MECOM-rearranged (r) AML: HNT-34 cell line (AID 2202234); note: nearly all actives have a fitted effect of over 35% in size; note: potency is the fitted concentration of half-maximal effect
Method in brief: (§2)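 Seeding density was 500 cells/well, and drug exposure lasted 48 hr under standard culture conditions. Read-out used CellTiter-Glo reagent with a 15 min room-temperature incubation before luminescence measurement; AUC and Z-AUC summarize the normalized responses.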

[8] = BET inhibitor-based combinations targeting novel dependencies in MECOM-rearranged (r) AML: UCSD-AML1 cell line (AID 2202235); note: nearly all actives have a fitted effect of over 40% in size; note: potency is the fitted concentration of half-maximal effect
Method in brief: as §2

[9] = BET inhibitor-based combinations targeting novel dependencies in MECOM-rearranged (r) AML: AML-191 cell line (AID 2202236;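 note: plate controls were vehicle wells for no effect and wells without cells for full effect; nearly all actives have a fitted effect of over 35% in size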)
Method in brief: as §1

[10] = qHTS for Inhibitors of the Aldehyde Dehydrogenase Family (ALDH1A2, ALDH1A3, ALDH2, ALDH3A1) (AID 2061307); note: nearly all actives have a fitted effect of over 50% in size; for Potency: test system not described further here; potency is the fitted concentration of half-maximal effect
[11] = molecular target: Retinaldehyde dehydrogenase 3 (Homo sapiens) (UniProt P47895); assay: qHTS for Inhibitors of the Aldehyde Dehydrogenase Family (ALDH1A3) Primary screen (AID 2061315);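 note: plate controls were DMSO vehicle for no effect and reference inhibitor for full effect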
[12] = molecular target: Aldehyde dehydrogenase 1A1 (Homo sapiens) (UniProt P00352); assay: qHTS for Inhibitors of the Aldehyde Dehydrogenase Family (ALDH1A1) Confirmatory screens (AID 2061316); note: nearly all actives have a fitted effect of over 65% in size; note: potency is the fitted concentration of half-maximal effect
[13] = molecular target: Retinaldehyde dehydrogenase 3 (Homo sapiens) (UniProt P47895); assay: qHTS for Inhibitors of the Aldehyde Dehydrogenase Family (ALDH1A3) Validation screen (AID 2061312); note: % is set by controls: 0 for no effect and ±100 for the full control effect; nearly all actives have a fitted effect of over 45% in size
[14] = molecular target: Aldehyde dehydrogenase, mitochondrial (Homo sapiens) (UniProt P05091); assay: qHTS for Inhibitors of the Aldehyde Dehydrogenase Family (ALDH2) Primary screen (AID 2061308); note: nearly all actives have a fitted effect of over 55% in size; note: potency is the fitted concentration of half-maximal effect
[15] = BET inhibitor-based combinations targeting novel dependencies in MECOM-rearranged (r) AML: AML-194 cell line (AID 2202237; note: nearly all actives have a fitted effect of over 40% in size; note: potency is the fitted concentration of half-maximal effect)
Method in brief: as §1

[16] = BET inhibitor-based combinations targeting novel dependencies in MECOM-rearranged (r) AML: MV-4-11 cell line (AID 2202233); note: nearly all actives have a fitted effect of over 45% in size; note: potency is the fitted concentration of half-maximal effect
Method in brief: as §2

O=C1CCc2cc(OCCCCc3nnnn3C3CCCCC3)ccc2N1
inactive: Potency [1] | Potency [6] | Potency [7] | Potency [8] | Potency [9]
active: Potency [2] 0.631 µM | Potency [3] 0.631 µM | Potency [4] 7.94 µM | Potency [5] 16.6 µM

CC(C)(C)OC(=O)N1CCN(c2ccc(NCc3ccc(-c4ccc(C#N)cc4)o3)cn2)CC1
inactive: Potency [11]
active: Potency [1] 0.398 µM | Potency [2] 0.0357 µM | Potency [10] 6.31 µM | Potency [3] 7.08 µM | Potency [12] 2.25 µM

CC(C)NC[C@@H](O)c1ccc(O)c(O)c1
inactive: Potency [1]

CC[N+](CC)(CC)CC
inactive: Potency [1] | Potency [13]

CC(C)(C)OC(=O)N1CCC(c2ccc(NCc3ccc(-c4ccc(C#N)cc4)o3)cc2)CC1
inactive: Potency [11]
active: Potency [1] 0.355 µM | Potency [2] 0.112 µM | Potency [10] 0.896 µM | Potency [3] 3.16 µM | Potency [4] 8.91 µM | Potency [12] 12.7 µM

CC(C)(C)OC(=O)N1CCN(c2cnc(NCc3ccc(-c4ccc(C#N)cc4)o3)cn2)CC1
active: Potency [1] 0.316 µM | Potency [2] 0.355 µM | Potency [10] 3.18 µM | Potency [3] 11.3 µM | Potency [4] 1.79 µM | Potency [12] 4.49 µM
inactive: Potency [11]

COc1cc2nc(N(C)CCCNC(=O)C3CCCO3)nc(N)c2cc1OC (configuration not stated)
inactive: Potency [1]

CCN(CC)CCNC(=O)c1ccc(N)cc1
inactive: Potency [1] | Potency [2] | Potency [10] | Potency [3] | Potency [13] | Potency [4] | Potency [11] | Potency [12]

CC(C)(C)OC(=O)N1CCN(c2ccc(NCc3ccc(-c4ccc(C#N)cc4)o3)cc2)CC1
inactive: Potency [14] | Potency [11]
active: Potency [1] 0.282 µM | Potency [2] 0.0794 µM | Potency [10] 4.47 µM | Potency [3] 15.8 µM | Potency [4] 7.94 µM

Cc1ccc(S(=O)(=O)NC(=O)NN2CCCCCC2)cc1
inactive: Potency [1] | Potency [2] | Potency [3] | Potency [12]

Clc1ccc2c(c1)C(N1CCNCC1)=Nc1ccccc1O2
inactive: Potency [1] | Potency [14] | Potency [13] | Potency [11]

CC(C)(C)OC(=O)N1CCN(c2cccc(NCc3ccc(-c4ccc(C#N)cc4)o3)c2)CC1
inactive: Potency [4]
active: Potency [1] 1.78 µM | Potency [2] 1.12 µM | Potency [10] 1.59 µM | Potency [14] 0.282 µM | Potency [12] 7.12 µM

Cc1nnc(SCC2=C(C(=O)O)N3C(=O)[C@@H](NC(=O)Cn4cnnn4)[C@H]3SC2)s1
inactive: Potency [1]

CN1Cc2sccc2C(c2ccc(O)c(O)c2)C1 (configuration not stated)
inactive: Potency [1] | Potency [2] | Potency [10] | Potency [4]

CC(C)(C)OC(=O)N1CCN(c2cnc(NCc3ccc(-c4ccc(C#N)cc4)o3)nc2)CC1
active: Potency [1] 1.12 µM | Potency [2] 2.24 µM | Potency [10] 5.65 µM | Potency [3] 15.8 µM | Potency [4] 8.96 µM | Potency [12] 10.1 µM
inactive: Potency [11]

Cc1ccc(-c2cc(C(F)(F)F)nn2-c2ccc(S(N)(=O)=O)cc2)cc1
inactive: Potency [1] | Potency [14] | Potency [13] | Potency [11] | Potency [15]

CCC(NC(C)C)C(O)c1ccc(O)c(O)c1 (configuration not stated)
inactive: Potency [1] | Potency [2] | Potency [10] | Potency [3] | Potency [4]

O=c1cc(-c2ccccc2)[nH]c2nc(Cl)ccc12
inactive: Potency [1] | Potency [13]

COc1ccc(-c2coc3cc(O[C@@H]4O[C@H](CO)[C@@H](O)[C@H](O)[C@H]4O)ccc3c2=O)cc1
inactive: Potency [1]

Cc1cc(C(C)(C)C)c(O)c(C)c1CC1=NCCN1
inactive: Potency [1] | Potency [14] | Potency [13] | Potency [11] | viability [5] 118% | Potency [16] | Potency [7] | Potency [8] | Potency [9] | Potency [15]

CC(C)c1c(C(=O)Nc2ccccc2)c(-c2ccccc2)c(-c2ccc(F)cc2)n1CC[C@@H](O)C[C@@H](O)CC(=O)O
inactive: Potency [1] | Potency [14] | Potency [13] | Potency [11]
active: Potency [5] 7.23 µM | Potency [6] 3.23 µM | Potency [16] 5.74 µM | Potency [7] 10.2 µM | Potency [8] 7.23 µM | Potency [15] 12.9 µM
